Sampled rows, rich in hits. Any-hit rate of the full collection: about 11%.
Tau fibril ThT: qHTS for Inhibitors of Tau Fibril Formation, Thioflavin T Binding; Microtubule-associated protein tau (Homo sapiens), P10636; recombinant tau K18 P301L, heparin-induced fibrillization, ThT fluorescence; Potency, µM (top dose mostly 57.4 µM), for the others: at the highest dose activity, negative = inhibition, hits mostly inhibitors; 2.1% of 270,000 active; note: potency is the fitted concentration of half-maximal effect; nearly all actives have a fitted effect of over 55% in size
Target sequence (P10636 561-689 P618L limits assumed): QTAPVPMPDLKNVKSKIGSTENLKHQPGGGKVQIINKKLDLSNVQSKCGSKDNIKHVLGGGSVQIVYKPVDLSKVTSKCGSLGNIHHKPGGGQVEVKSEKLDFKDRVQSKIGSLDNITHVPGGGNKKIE
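Recombinant human tau K18 fragment […] carrying P301L, 15 uM unlabeled plus 0.24 uM Alexa 594-labeled, was fibrillized with 20 uM heparin in 100 mM sodium acetate pH 7 for 6 hr at 37 C; 30 uM ThT fluorescence read after 1 hr.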
Sfp inh: qHTS Assay for Inhibitors of Bacillus subtilis Sfp phosphopantetheinyl transferase (PPTase); Potency, µM, inactives show largest response in the series, negative = inhibition, hits mostly inhibitors; Biochemical Sfp PPTase activity, qHTS; AID 1490, 2009; 3.5% of 310,000 active; 4'-phosphopantetheinyl transferase ffp (Bacillus subtilis), Q9F4F7;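 note: the enzyme is Sfp with the accession as filed and its product quenches rhodamine fluorescence; potency is the fitted concentration of half-maximal effect; 0% = enzyme reaction without inhibitor and -100% = no enzyme wells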
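With Hepes-Na pH 7.6 buffer containing 10 mM MgCl2, Sfp (15 nM) modified BHQ-2-YbbR (12.5 uM) using rhodamine-CoA (5 uM). Two reads 30 minutes apart at 525/598 nm yielded each well's rate.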
Tau fluor cs: Counterscreen qHTS for Inhibitors of Tau Fibril Formation, Fluorescence Polarization; tau K18 P301L Alexa594 fluorescence, heparin fibrillization; Potency, µM (doses to about 57.7 µM), for inactives: at the top dose activity change, negative = decrease; 0.93% of 280,000 active; AID 1463, 2008; note: potency is the fitted concentration of half-maximal effect; nearly all actives have a fitted effect of over 55% in size
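Human tau K18 P301L (15 uM unlabeled, 0.24 uM Alexa 594-labeled) in 100 mM sodium acetate pH 7 with 20 uM heparin, 6 hr at 37 C. ThT 30 uM added, 1 hr ambient; Alexa 594 FP and total fluorescence read at 555/632 nm.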
FBPA coupling cs: qHTS Assay for Inhibitors of Fructose-1,6-bisphosphate Aldolase from Giardia Lamblia: Coupling assay counterscreen. coupling enzyme system counterscreen, AmpLite Red fluorescence. activity change, negative = inhibition, % at 58.2 µM, hits read low. 0.67% of 290,000 active. AID 2472, 2010; in the data active = activity change below about -30%
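Coupling enzymes only (glyceraldehyde-3-phosphate) + compound, at 57.5 uM final, 10 min RT; add substrate/coupling/AmpLite Red mix, 20 min RT; fluorescence ex 525/em 598 nm. Actives flag coupling-system interference.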
G9a block: qHTS Assay for Inhibitors of Histone Lysine Methyltransferase G9a | G9a H3K9 monomethylation, AlphaScreen, 2 h | Potency, µM (doses to about 102 µM), for the others: at the top dose activity, negative = inhibition, hits mostly inhibitors | 8.8% of 350,000 active | AID 504332, 2011; note: potency is the fitted concentration of half-maximal effect; nearly all actives have a fitted effect of over 75% in size
Target sequence (Q96KQ7 913-1193 limits assumed): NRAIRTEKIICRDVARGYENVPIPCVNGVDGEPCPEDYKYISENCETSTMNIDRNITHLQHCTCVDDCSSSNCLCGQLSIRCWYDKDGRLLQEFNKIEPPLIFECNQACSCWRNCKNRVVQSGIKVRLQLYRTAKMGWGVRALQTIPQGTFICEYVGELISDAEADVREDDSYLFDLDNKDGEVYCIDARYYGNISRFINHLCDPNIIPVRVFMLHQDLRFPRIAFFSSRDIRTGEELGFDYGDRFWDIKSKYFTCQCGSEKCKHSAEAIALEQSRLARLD
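Using a bead-based AlphaScreen, monomethylated H3K9 product from 2 h room-temperature reactions (G9a 20 nM, peptide 500 nM, SAM 20 uM) was detected with 0.5 ug/mL rabbit anti-H3K9me1 antibody.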
Tau fibril FP: qHTS for Inhibitors of Tau Fibril Formation, Fluorescence Polarization. 0.39% of 280,000 active. Potency, µM (titrated, usually from 57.7 µM), for inactives: at the highest dose activity, negative = inhibition, usual class: inhibitors. K18 P301L tau heparin fibrillization, Alexa594 FP, 6 h. Microtubule-associated protein tau (Homo sapiens), P10636; note: potency is the fitted concentration of half-maximal effect; nearly all actives have a fitted effect of over 55% in size
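Read-out: fluorescence polarization of Alexa 594-labeled tau (0.24 uM), 555 nm excitation, 632 nm emission. Mixtures held 15 uM unlabeled K18 P301L, compound and 20 uM heparin, pH 7 acetate buffer, incubated 6 hr at 37 C.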
* marks the source's active call; other numbers are inactive results; u = inconclusive; x = not tested or not shown; [ ] = remark or other dose. Unless noted, calls come from the whole dose curve; as a rule, active = well fitted curve in the direction sought with a large enough effect; inconclusive = small, poorly fitted or top-dose-only effect, or another doubt; inactive = no such curve, though single readings can be large; an effect the other way counts as inactive or inconclusive. Unless noted, % is set by controls: 0 for no effect and ±100 for the full control effect.

SMILES	Tau fibril ThT	Sfp inh	Tau fluor cs	FBPA coupling cs	G9a block	Tau fibril FP
Cc1cc(F)ccc1NC(=O)C1CCCN(C(=O)c2cnn(-c3ccccc3)c2-n2cccc2)C1 (centres undefined)	-7%	x	-4%	x	-31%[59 µM]	-7%
CCOC(=O)Nc1sc(C)c(C)c1C(=O)OCC	-5%	-28%	1%	-2	42%	-5%
COc1ccc(-c2nc(CN3CCC(C(=O)NCCCN4CCN(c5ccccc5F)CC4)CC3)c(C)o2)cc1OC	-16%	x	-3%	x	-30%[59 µM]	-1%
CC(C)(C)OC(=O)N[C@@H](Cc1ccccc1)c1nnc(S(=O)(=O)Cc2ccccc2)o1	-4%	8.9µM*	3%	2	11µM*	-9%
Cn1cccc1-c1cc(C(=O)O)[nH]n1	1%	45µM*	4%	-8	50µM*	5%
Cc1ccsc1/C=N/n1c(C2CCCCC2)n[nH]c1=S	0%	-28%	1%	2	1.4µM*	-2%
N#C/C(C(=O)NCc1ccco1)=C1/SC(Cc2ccc(Cl)cc2)C(=O)N1c1ccccc1 (centres undefined)	5%	40µM*	4%	-7	-16%[59 µM]	0%
CCCn1c(N)c(C(=O)CSc2nc(C)nc3sc(C)c(C)c23)c(=O)[nH]c1=O	x	x	x	x	22µM*	x
C/C(CCc1ccco1)=N\NC(=O)CNc1cccc2ccccc12	u	-17%	-26%	-55*	u	3%
Cc1[nH]c2ccccc2c1CCCO	6%	18%	2%	-1	5%	3%
Cc1cc(C)n(-c2nc3ccccc3nc2Nc2ccc(Cl)c(Cl)c2)n1	2%	x	-25%	x	31%[59 µM]	11%
CCCCn1c(CNC(=O)c2ccc(OC)cc2)nnc1SCC(=O)Nc1ccccc1	2%	x	-15%	x	2%[59 µM]	-4%
Cc1ccccc1-c1cncnc1N(C)Cc1ccco1	u	50µM*	-20%	-1	x	-10%
Cc1nc(C)c(CCNC(=O)c2ccccc2)s1	-4%	-7%	-2%	3	10%[59 µM]	-4%
O=C1c2ccccc2C(=O)N1CSc1nnc(Nc2ccccc2F)s1	-7%	5%	-21%	2	10µM*	u
O=C(O)C1Nc2c(C(F)(F)F)ccc(Cl)c2C2C=CCC12 (centres undefined)	x	u	x	2	10µM*	x
O=C(NNS(=O)(=O)c1ccc(Br)cc1)c1ccncc1	2%	-4%	1%	-2	39%[0.501 µM]	2%
c1cn2c(Nc3ccc4c(c3)OCCO4)c(-c3ccc(N4CCOCC4)cc3)nc2cn1	x	-15%	u	-1	50µM*	12%
O=c1c2c(-c3ccc(Cl)cc3)csc2ncn1/N=C/c1cccc([N+](=O)[O-])c1O	16µM*	-6%	-11%	8	40µM*	1%
Cc1cc(C#Cc2c(-c3ccccc3)n(C)c3ccccc23)ccc1F	x	3%	x	-2	2%	x
CC(C)NC(=O)/C(C#N)=C/c1ccc(N(C)C)o1	u	-15%	-22%	-8	50µM*	-13%
COc1ccccc1N1CC(C)(C)C(=O)N(C(=O)c2ccc(C)cc2)C1=S	-8%	2%	-5%	4	x	7%
Cc1cccc(-n2ccnc2SCC(=O)Nc2cccc(S(=O)(=O)NC3=NCCC3)c2)c1C	x	x	x	x	40µM*	x
O=C(CSc1oc(-c2cccs2)nc1S(=O)(=O)c1ccccc1)Nc1ccc(F)cc1	-8%	x	u	x	u	u
COc1cccc(C(=O)NC(=S)Nc2ccc(Cl)c(C(=O)O)c2)c1	2%	u	-3%	17	u	1%
O=C(Nc1ccc(Nc2ccccc2)cc1)C(Cl)Cl	u	-10%	u	0	u	u
C/C(=N\O)C(C)Oc1ccc(Cl)cc1 (centres undefined)	4%	9%	5%	0	9%	-5%
Cc1ccc(NS(=O)(=O)c2ccc(C(=O)N3CCOCC3)cc2)cc1	x	x	x	x	-25%	x

From PubChem BioAssay
